Source: PubChem
ABHD5 PLIN5 PPI: ABHD5-PLIN5 interaction inhibitors, primary screen, cell lysate, split luciferase complementation, luminescence | inhibition, % at 4 µM | AID 602281, 2012 | 360,000 compounds, 0.78% hits | Perilipin-5 (Homo sapiens) + 1-acylglycerol-3-phosphate O-acyltransferase ABHD5 (Homo … | Split G. princeps luciferase complementation, 4 h;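 active means inhibition above the mean inhibition across every tested compound plus 3 SD, cut at about 22% in these data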;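 further: 0% = DMSO only wells and the 100% control is not disclosed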
Rce1 inh: yeast Rce1p protease inhibitors, primary screen, biochemical, fluorescence, cell-free homogeneous; 290,000 compounds, 0.27% hits; yeast membranes, quenched prenylated peptide cleavage fluorescence; CAAX prenyl protease 2 (Saccharomyces cerevisiae (strain ATCC 204508 / S288c)), Q03530; AID 2563, 2010; calls only;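 active means fall in fluorescence gain of 50% or more versus controls, with final raw signal at or below 3038400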;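 further: plate controls were neutral control wells for no effect and wells lacking membranes for full effect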
Target sequence (Q03530 whole entry, looked up): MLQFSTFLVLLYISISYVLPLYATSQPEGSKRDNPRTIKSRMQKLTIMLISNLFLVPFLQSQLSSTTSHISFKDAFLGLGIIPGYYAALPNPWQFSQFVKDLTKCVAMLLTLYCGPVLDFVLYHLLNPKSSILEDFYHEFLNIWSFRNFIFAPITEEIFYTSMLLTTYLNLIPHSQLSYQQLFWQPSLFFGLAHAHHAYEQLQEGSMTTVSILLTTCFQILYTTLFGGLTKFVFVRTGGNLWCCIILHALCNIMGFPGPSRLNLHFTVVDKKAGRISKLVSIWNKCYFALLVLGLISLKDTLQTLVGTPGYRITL
Granule exo inh: LAMP-1 surface exposure blockers, TALL-104 cells – cell-based, flow cytometry, MLPCN library, primary screen. TALL-104 LAMP-1 surface exposure; cells stimulated with thapsigargin and PMA. inhibition, % at 10 µM. 360,000 compounds, 0.66% hits. AID 651702, 2012;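 active means inhibition above about 55%, limit read from the data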
Platelet DG rel: inhibitors of platelet dense granule secretion, primary screen, cell-based, MLPCN, human platelets; human platelet-rich plasma, SFLLRN dense granule ATP release, luminescence; inhibition, %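 (compounds screened at 7.5 µM in platelet-rich plasma)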; 300,000 compounds, 0.22% hits;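 active means mean replicate score, as percent of positive control, at or above 50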
M18AAP inhibitor: PfM18AAP inhibitors, malaria aminopeptidase, primary screen, biochemical, QFRET, recombinant enzyme; inhibition, % at 7.35 µM; 290,000 compounds, 1.2% hits; M18 aspartyl aminopeptidase (Plasmodium falciparum 3D7); H-Glu-NHMec fluorogenic cleavage;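 active means inhibition above the campaign mean inhibition over all tested compounds plus 3 SD, cut at about 28% in these data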;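 further: 0% = plate median of test compound wells and 100% = 2 mM ZnCl2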
ABHD5 PLIN5 conf: ABHD5-PLIN5 interaction inhibitors, confirmation, biochemical, luminescence | shares compounds with ABHD5 PLIN5 PPI | inhibition, % at 4 µM | 2,200 compounds, 67% hits; in the data active means inhibition above about 23%;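 further: 0% = DMSO vehicle wells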
HNF4 counter: HNF4 dimerization inhibitors, counter-screen for ABHD5-PLIN5 interaction inhibitor project, biochemical, split-luciferase complementation, luminescence. 2,200 compounds, 77% hits. AID 651674, 2012. shares compounds with ABHD5 PLIN5 PPI. inhibition, % at 4 µM;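 active means mean inhibition across replicate wells exceeding the computed hit threshold, cut at about 13% in these data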;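 further: light from luciferase halves that rejoin when HNF4 fusion proteins dimerize; 0% = DMSO only wells and the 100% control is not given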
Numbers without * were called inactive; i = inactive; . = not tested or not shown. Most compounds without a hit are left out; they make up all but 2.6% or so of the library.

SMILES | ABHD5 PLIN5 PPI | Rce1 inh | Granule exo inh | Platelet DG rel | M18AAP inhibitor | ABHD5 PLIN5 conf | HNF4 counter
COc1cccc(CN2CC(C(=O)N3CCCO3)CCC2=O)c1 (stereo not given) | -3.4 | i | -15.8 | 0.0 | -1.2 | . | .
COc1ccc(-c2sc3ccccc3c2-c2ccc(OCCN(C)C)cc2)cc1 | 39.7* | . | 2.3 | . | . | 21.0 | 8.0
CN1C2CCC1/C(=C\c1ccccc1F)C(=O)/C2=C/c1ccccc1F | 24.8* | i | 6.7 | 0.8 | -3.7 | 26.3* | 27.5*
COc1ccc(CN2CCc3c([nH]c4ccccc34)C2)cc1Br | 11.7 | . | 4.0 | 0.5 | 13.9 | . | .
Cc1ccc(-c2cc(C(F)F)nc(S(C)(=O)=O)n2)cc1 | 24.6* | i | 37.6 | 9.9 | 15.0 | 45.4* | 51.3*
COC(=O)C1=C(C)N(CC2CC2)C(=O)N[C@H]1c1ccc(Br)cc1 | . | . | . | . | -1.2 | . | .
COc1ccc(C(=O)NC(=S)NCCO)cc1Br | -1.3 | i | 0.3 | -3.0 | -0.7 | . | .
COc1ccc(-c2c3c(cc(C)[n+]2[O-])oc2ccc(OC)cc23)cc1 | 7.2 | i | -0.3 | -6.9 | 4.1 | . | .
O=C(/C=C/Sc1ccccc1)c1ccccc1 | 34.9* | i | 8.4 | 10.1 | 17.6 | 61.2* | 47.3*
Clc1ccc2nc(-c3ccc(Cl)nc3)[nH]c2c1 | -6.3 | i | 9.7 | -7.7 | -3.6 | . | .
Cc1ccc2[nH]cc(CCNC(=O)/C=C/c3ccco3)c2c1 | -1.1 | i | 3.3 | -9.0 | 3.9 | . | .
CC1C(=O)NN=C1C(=O)N/N=C\C(Br)=C\c1ccccc1 (stereo not given) | 33.7* | . | 1.3 | 4.3 | 19.3 | 5.6 | 22.0*
Cc1ccc(S(=O)(=O)N2CCCCC2)cc1NC(=O)Cn1ncc(Cl)c(Cl)c1=O | 26.2* | . | -8.5 | . | . | 22.5* | 14.4*
O=C(N/N=C/C(Br)=C/c1ccccc1)c1cc(-c2ccco2)[nH]n1 | 24.6* | i | 13.4 | -11.2 | 4.5 | 22.2* | 72.0*
O=C1CC(c2ccccc2)=Nc2ccc(Br)cc2N1 | -3.4 | i | -1.7 | 2.6 | 3.5 | . | .
O=[N+]([O-])/C=C/c1cn(Cc2ccc(Cl)cc2)c2ccccc12 | 44.9* | i | -2.0 | -2.3 | 3.0 | 98.4* | 82.8*
COc1cccc(-c2sc3ccc(OC)cc3c2-c2ccc(OCCN(C)C)cc2)c1 | 21.2 | . | -4.8 | . | . | . | .
Cc1cc(C)cc(C(=O)N2CC(=O)Nc3ccccc32)c1 | -3.2 | i | 30.0 | -1.3 | 3.8 | . | .
CC(=O)c1ccc(NC(=O)CN2CCC(C(=O)c3ccc4c(c3)OCCO4)CC2)cc1 | 4.4 | i | 29.9 | -1.0 | 2.1 | . | .
CCOc1ccc2nc(NCCCNC(=O)c3cc(OC)c(OC)c(OC)c3)c(C#N)cc2c1 | 2.8 | i | 0.3 | 4.4 | -5.6 | . | .
COCCn1c(SCC(=O)c2c[nH]c3ccccc23)nnc1-c1ccncc1 | 4.7 | i | 3.7 | 4.8 | -8.3 | . | .
Cc1ccc(C2=NN=C(NC(=O)CSc3nncn3C)SC2)cc1 | 44.9* | i | 1.6 | 32.3 | 54.4* | 70.2* | 102.1*
O=C(NC(=S)N1CCCCCC1)c1ccccc1Cl | -3.1 | i | -5.9 | 3.0 | -0.4 | . | .
C#CCOCCOCCOCCNc1nc(N2CCN(C(=O)CCCCCCCCCCNC(=O)Cn3cc(CCCCCN)nn3)CC2)nc(N2CCN(C(=O)CCCCCCCCCCNC(=O)[C@H](CO)n3cc(CCCCCN)nn3)CC2)n1 | 37.4* | . | 7.4 | . | . | 10.3 | -0.1
